From the supplement of paper PMC10849652
Targets with a hit are over-represented here; the source holds about 7,900 in all. About 0.6% of all pairs of compound and target were hits.

What was measured:
Experiment in all cases: log2 fold change, soluble protein after heating vs DMSO (PISA); higher = thermal stabilisation; K562 cells, 10 uM, 30 min; active = over 0.2 and 3.5 SD of the protein, either way, in both replicates (recomputed)
crizotinib = compound: C[C@@H](Oc1cc(-c2cnn(C3CCNCC3)c2)cnc1N)c1c(Cl)ccc(F)c1Cl [crizotinib]
How it was run: (§1)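 Values are thermal stability changes relative to control samples and are taken from duplicates. They are stated as log2 fold changes. Before quantification by TMTpro 16plex LC-MS/MS with equalised channel sums, K562 cells at 2×10^6 cells/mL were treated with 10 μM compound for 30 min, heated in aliquots for 3 min across 48°C-58°C, pooled, extracted in PBS with 0.5% NP-40 at 4°C, and centrifuged at 21,000xg for 90 min to give the soluble supernatant.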

[1] = compound: C[C@@H]1COCCN1C2=NC(=NC(=C2)C3(CC3)S(=O)(=O)C)C4=C5C=CNC5=CC=C4
How it was run: as §1

[2] = compound: C[C@H](C1=CC=C(C=C1)C(=O)NC2=C3C=CNC3=NC=C2)N
How it was run: as §1

duvelisib = compound: C[C@H](Nc1ncnc2nc[nH]c12)c1cc2cccc(Cl)c2c(=O)n1-c1ccccc1 [duvelisib]
How it was run: as §1

gandotinib = compound: Cc1cc(Nc2cc(CN3CCOCC3)c3nc(C)c(Cc4ccc(Cl)cc4F)n3n2)n[nH]1 [gandotinib]
How it was run: as §1

tozasertib = compound: Cc1cc(Nc2cc(N3CCN(C)CC3)nc(Sc3ccc(NC(=O)C4CC4)cc3)n2)n[nH]1 [tozasertib]
How it was run: as §1

[3] = compound: Cc1cc(SCc2sc(-c3ccc(C(F)(F)F)cc3)nc2C)ccc1OCC(=O)O
How it was run: as §1

doramapimod = compound: Cc1ccc(-n2nc(C(C)(C)C)cc2NC(=O)Nc2ccc(OCCN3CCOCC3)c3ccccc23)cc1 [doramapimod]
How it was run: as §1

ispinesib = compound: Cc1ccc(C(=O)N(CCCN)[C@@H](c2nc3cc(Cl)ccc3c(=O)n2Cc2ccccc2)C(C)C)cc1 [ispinesib]
How it was run: as §1

bafetinib = compound: Cc1ccc(NC(=O)c2ccc(CN3CC[C@H](N(C)C)C3)c(C(F)(F)F)c2)cc1Nc1nccc(-c2cncnc2)n1 [bafetinib]
How it was run: as §1

[4] = compound: Cc1cccc(CC(=O)N2CCc3c2ccc(-c2cn(C)c4ncnc(N)c24)c3F)n1
How it was run: as §1

nilotinib = compound: Cc1cn(-c2cc(NC(=O)c3ccc(C)c(Nc4nccc(-c5cccnc5)n4)c3)cc(C(F)(F)F)c2)cn1 [nilotinib]
How it was run: as §1

[5] = compound: Cc1nc(Nc2n[nH]c3c2CN(C(=O)N[C@H](CN(C)C)c2ccccc2)C3(C)C)c2sccc2n1
How it was run: as §1

dasatinib = compound: Cc1nc(Nc2ncc(C(=O)Nc3c(C)cccc3Cl)s2)cc(N2CCN(CCO)CC2)n1 [dasatinib]
How it was run: as §1

[6] = compound: Cc1ncc(-c2ccnc(Nc3ccc(S(C)(=O)=O)cc3)n2)n1C(C)C
How it was run: as §1

[7] = compound: Cn1cc(-c2ccc3c(c2)CCN3C(=O)Cc2cccc(C(F)(F)F)c2)c2c(N)ncnc21
How it was run: as §1

[8] = compound: Cn1cc(-c2ccc3nnc(C(F)(F)c4ccc5ncccc5c4)n3n2)cn1
How it was run: as §1

tipifarnib = compound: Cn1cncc1[C@@](N)(c1ccc(Cl)cc1)c1ccc2c(c1)c(-c1cccc(Cl)c1)cc(=O)n2C [tipifarnib]
How it was run: as §1

mubritinib = compound: FC(F)(F)c1ccc(/C=C/c2nc(COc3ccc(CCCCn4ccnn4)cc3)co2)cc1 [mubritinib]
How it was run: as §1

[9] = compound: CS(=O)(=O)c1ccc(-c2cnc(N)c(C(=O)Nc3ccccc3)n2)cc1
How it was run: as §1

Measured: log2 fold change

GSTT1 (UniProt P30711)
UniProt P30711, sequence (P30711 whole entry, looked up): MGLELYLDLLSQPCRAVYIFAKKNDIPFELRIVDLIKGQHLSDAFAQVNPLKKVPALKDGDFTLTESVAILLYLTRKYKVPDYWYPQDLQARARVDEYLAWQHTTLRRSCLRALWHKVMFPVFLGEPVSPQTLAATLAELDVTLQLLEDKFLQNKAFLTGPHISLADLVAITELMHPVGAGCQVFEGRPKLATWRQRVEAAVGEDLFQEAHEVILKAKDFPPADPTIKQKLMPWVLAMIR
active: crizotinib 0.332
inactive: [1] 0.19 | [2] 0.002 | duvelisib 0.1 | gandotinib 0.19 | tozasertib 0.017 | [3] -0.061 | doramapimod -0.003 | ispinesib 0.026 | bafetinib -0.019 | [4] -0.144 | nilotinib 0.056 | [5] -0.019 | dasatinib 0.143 | [6] -0.033 | [7] 0.014 | [8] 0.043 | tipifarnib -0.065 | mubritinib 0.012

FAT2 (UniProt Q9NYQ8)
inactive: crizotinib -0.148 | [1] 0.131 | [2] 0.306 | duvelisib 0.372 | gandotinib -0.149 | tozasertib -0.184 | [3] 0.121 | doramapimod 0.006 | ispinesib -0.006 | bafetinib 0.076 | [4] -0.005 | dasatinib 0.006 | [7] 0.167 | [8] 0.002 | tipifarnib 0.008 | mubritinib 0.354

ICMT (UniProt O60725)
UniProt O60725, sequence (O60725 whole entry, looked up): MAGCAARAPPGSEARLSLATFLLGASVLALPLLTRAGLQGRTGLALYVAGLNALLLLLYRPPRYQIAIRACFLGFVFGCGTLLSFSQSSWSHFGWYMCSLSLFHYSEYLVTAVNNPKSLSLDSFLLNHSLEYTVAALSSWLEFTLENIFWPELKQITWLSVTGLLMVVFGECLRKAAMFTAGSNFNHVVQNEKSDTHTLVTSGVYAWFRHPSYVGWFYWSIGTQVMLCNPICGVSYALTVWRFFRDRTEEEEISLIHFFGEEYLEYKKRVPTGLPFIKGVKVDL
inactive: [9] 0.099 | crizotinib 0.074 | [1] 0.331 | duvelisib 0.078 | tozasertib -0.518 | [3] -0.107 | doramapimod 0.01 | ispinesib -0.42 | bafetinib -0.103 | nilotinib 0.049 | [5] 0.17 | dasatinib 0.065 | [6] -0.003 | [8] 0.113 | tipifarnib 0.107 | mubritinib 0.284

HSPA2 (UniProt P54652)
UniProt P54652, sequence (P54652 whole entry, looked up): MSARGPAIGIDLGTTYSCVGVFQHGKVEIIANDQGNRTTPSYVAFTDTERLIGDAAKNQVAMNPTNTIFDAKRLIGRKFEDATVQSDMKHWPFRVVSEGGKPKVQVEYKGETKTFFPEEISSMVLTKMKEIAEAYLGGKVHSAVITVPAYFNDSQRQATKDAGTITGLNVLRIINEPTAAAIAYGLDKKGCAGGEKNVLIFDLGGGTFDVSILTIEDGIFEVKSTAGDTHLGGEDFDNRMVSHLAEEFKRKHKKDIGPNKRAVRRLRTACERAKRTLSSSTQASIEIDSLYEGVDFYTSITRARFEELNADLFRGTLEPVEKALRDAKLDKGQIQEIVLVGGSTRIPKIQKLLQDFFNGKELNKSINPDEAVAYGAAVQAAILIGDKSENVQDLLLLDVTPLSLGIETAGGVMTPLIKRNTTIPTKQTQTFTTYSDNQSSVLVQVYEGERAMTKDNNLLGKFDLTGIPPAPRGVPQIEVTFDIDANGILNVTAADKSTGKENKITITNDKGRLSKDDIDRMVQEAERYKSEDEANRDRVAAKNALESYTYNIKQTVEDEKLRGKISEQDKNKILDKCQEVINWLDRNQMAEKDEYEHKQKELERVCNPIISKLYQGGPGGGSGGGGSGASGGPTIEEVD
inactive: [9] 0.011 | crizotinib 0.123 | doramapimod -0.003 | ispinesib -0.025 | bafetinib -0.08 | nilotinib 0.024 | [5] 0.031 | [6] -0.013 | [8] 0.003 | mubritinib -0.067

FCHO1 (UniProt O14526)
UniProt O14526, sequence (O14526 whole entry, looked up): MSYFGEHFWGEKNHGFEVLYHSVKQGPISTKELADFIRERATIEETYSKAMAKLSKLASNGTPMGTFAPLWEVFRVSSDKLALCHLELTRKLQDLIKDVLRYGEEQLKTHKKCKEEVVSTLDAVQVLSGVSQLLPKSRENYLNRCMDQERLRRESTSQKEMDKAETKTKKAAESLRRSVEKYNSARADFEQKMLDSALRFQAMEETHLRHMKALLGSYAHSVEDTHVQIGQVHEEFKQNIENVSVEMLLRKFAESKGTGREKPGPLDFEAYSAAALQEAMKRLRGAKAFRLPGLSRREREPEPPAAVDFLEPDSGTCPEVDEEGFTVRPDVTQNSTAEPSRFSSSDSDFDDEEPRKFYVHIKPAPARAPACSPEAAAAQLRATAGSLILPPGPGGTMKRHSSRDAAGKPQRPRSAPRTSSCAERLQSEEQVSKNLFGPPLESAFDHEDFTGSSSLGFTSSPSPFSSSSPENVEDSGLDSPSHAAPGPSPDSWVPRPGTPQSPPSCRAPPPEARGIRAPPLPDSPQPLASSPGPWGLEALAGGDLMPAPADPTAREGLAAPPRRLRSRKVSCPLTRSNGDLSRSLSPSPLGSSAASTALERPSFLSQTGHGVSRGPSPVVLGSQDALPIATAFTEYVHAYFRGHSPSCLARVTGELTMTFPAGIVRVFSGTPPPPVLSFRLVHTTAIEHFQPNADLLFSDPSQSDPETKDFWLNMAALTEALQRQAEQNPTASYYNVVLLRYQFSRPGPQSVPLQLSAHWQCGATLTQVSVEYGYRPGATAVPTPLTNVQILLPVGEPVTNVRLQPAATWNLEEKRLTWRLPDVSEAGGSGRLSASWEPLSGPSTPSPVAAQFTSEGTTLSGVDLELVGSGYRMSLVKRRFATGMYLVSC
inactive: [9] 0.033 | crizotinib -0.118 | [1] 0.158 | [2] 0.161 | duvelisib -0.039 | tozasertib 0.043 | [3] 0.109 | doramapimod -0.009 | ispinesib -0.264 | nilotinib -0.118 | [5] -0.067 | dasatinib -0.275 | [6] -0.127 | [7] 0.079 | [8] 0.033 | tipifarnib -0.119 | mubritinib -0.003

FBXO9 (UniProt Q9UK97)
UniProt Q9UK97, sequence (Q9UK97 whole entry, looked up): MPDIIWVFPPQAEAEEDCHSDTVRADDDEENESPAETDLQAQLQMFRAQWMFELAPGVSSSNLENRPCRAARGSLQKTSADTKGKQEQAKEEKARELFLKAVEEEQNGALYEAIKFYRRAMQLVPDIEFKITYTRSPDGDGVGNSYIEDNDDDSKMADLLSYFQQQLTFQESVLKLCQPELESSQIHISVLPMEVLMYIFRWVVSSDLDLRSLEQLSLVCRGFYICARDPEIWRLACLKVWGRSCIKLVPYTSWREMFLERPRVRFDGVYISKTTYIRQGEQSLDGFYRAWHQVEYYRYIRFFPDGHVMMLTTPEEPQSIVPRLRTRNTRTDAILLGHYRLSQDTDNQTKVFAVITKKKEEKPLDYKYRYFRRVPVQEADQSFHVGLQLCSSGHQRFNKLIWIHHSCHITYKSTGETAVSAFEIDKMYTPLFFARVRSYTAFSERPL
inactive: crizotinib 0.028 | [2] -0.046 | duvelisib -0.03 | gandotinib -0.151 | tozasertib -0.071 | [3] 0.079 | doramapimod -0.081 | ispinesib -0.057 | bafetinib 0.067 | [4] 0.234 | nilotinib 0.087 | [5] -0.354 | dasatinib -0.056 | [6] -0.113 | [7] -0.236 | [8] -0.093 | tipifarnib -0.088 | mubritinib -0.265

IDH3A isoform 2 (UniProt P50213)
UniProt P50213, sequence (P50213 whole entry, looked up): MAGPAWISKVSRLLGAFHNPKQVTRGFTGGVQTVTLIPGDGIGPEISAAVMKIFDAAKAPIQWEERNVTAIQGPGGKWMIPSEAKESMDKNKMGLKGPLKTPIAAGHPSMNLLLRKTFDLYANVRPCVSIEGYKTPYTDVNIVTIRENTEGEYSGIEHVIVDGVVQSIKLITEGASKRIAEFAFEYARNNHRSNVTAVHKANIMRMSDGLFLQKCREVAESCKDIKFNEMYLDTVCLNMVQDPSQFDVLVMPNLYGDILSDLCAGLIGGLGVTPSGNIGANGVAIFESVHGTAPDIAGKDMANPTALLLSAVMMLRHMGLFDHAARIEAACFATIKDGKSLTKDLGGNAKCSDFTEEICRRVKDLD
inactive: crizotinib -0.206 | [2] -0.016 | tozasertib -0.141 | doramapimod 0.051 | bafetinib 0.004 | nilotinib 0 | [5] 0.001 | [6] -0.057 | [7] 0.128

GPD1 (UniProt P21695)
UniProt P21695, sequence (P21695 whole entry, looked up): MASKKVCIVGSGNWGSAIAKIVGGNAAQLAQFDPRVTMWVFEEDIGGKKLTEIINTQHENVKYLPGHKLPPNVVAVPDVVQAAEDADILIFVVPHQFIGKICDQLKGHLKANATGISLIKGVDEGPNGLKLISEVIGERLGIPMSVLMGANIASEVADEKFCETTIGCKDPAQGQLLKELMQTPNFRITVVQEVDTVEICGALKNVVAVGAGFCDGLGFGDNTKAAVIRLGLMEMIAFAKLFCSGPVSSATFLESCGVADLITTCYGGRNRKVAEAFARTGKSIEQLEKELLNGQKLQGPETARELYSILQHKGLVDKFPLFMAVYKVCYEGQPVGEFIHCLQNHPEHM
inactive: [9] -0.036 | [1] 0.034 | [2] -0.482 | duvelisib 0.124 | gandotinib 0.094 | tozasertib -0.072 | [3] -0.034 | ispinesib 0.046 | bafetinib -0.171 | [4] -0.123 | nilotinib -0.104 | [5] 0.054 | dasatinib 0.061 | [6] -0.017 | [7] 0.238 | [8] 0.163 | tipifarnib 0.057 | mubritinib 0.045

GOLGA6B (UniProt A6NDN3)
UniProt A6NDN3, sequence (A6NDN3 whole entry, looked up): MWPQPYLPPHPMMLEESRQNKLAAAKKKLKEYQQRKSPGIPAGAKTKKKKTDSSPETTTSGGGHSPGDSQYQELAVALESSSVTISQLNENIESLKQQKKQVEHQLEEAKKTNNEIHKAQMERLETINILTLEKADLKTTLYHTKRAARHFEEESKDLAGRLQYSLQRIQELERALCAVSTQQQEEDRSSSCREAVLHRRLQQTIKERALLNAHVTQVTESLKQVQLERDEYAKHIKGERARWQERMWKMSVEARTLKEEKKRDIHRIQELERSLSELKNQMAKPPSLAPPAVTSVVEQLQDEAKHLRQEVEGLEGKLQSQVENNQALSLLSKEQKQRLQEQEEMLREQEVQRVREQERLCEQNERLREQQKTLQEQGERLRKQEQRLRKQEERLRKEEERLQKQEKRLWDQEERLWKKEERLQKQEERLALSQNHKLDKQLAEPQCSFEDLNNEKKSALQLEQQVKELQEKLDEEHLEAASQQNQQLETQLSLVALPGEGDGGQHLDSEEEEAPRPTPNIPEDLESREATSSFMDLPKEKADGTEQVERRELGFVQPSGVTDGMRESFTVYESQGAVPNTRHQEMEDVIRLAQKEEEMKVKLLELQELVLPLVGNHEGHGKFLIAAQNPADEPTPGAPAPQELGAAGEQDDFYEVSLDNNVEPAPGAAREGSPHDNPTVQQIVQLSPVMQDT
inactive: [9] -0.003 | crizotinib 0.05 | [1] 0.036 | gandotinib 0.404 | doramapimod -0.139 | bafetinib -0.087 | [4] -0.042 | nilotinib -0.183 | [5] 0.02 | [6] 0.02 | mubritinib 0.146

HNRNPK isoform 3 (UniProt P61978)
inactive: [9] -0.056 | crizotinib -0.009 | [1] -0.237 | duvelisib 0.038 | gandotinib -0.082 | tozasertib 0.004 | [3] -0.037 | doramapimod 0.05 | ispinesib 0.014 | bafetinib 0.003 | [4] -0.18 | nilotinib -0.115 | [5] -0.022 | dasatinib 0.021 | [6] 0.143 | [8] -0.002 | mubritinib -0.101
